According to PubChem BioAssay AID1159580 (chemical genetic matrix, 2015):
The whole screen tested about 5,500 compounds, of which about 2,000 (36%) were called active. Inconclusive results (about 18%) are left out. No stated cut-off is given here; in the data, active means normalized growth mostly below about 0.91 (no sharp cut-off); inconclusive means no clear call, values can overlap the other calls; inactive means mostly above about 0.92. The list shows a part of the results.

Assay: chemical genetic growth profiling, strain panel (AID 1159580);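 further: tested at 20 µM; growth read once vehicle control cultures reached saturation at 30 °C; 1 = growth at the plate median or of vehicle wells; lower values mean less growth of the strain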
Settings: growth OD
[1] = S. cerevisiae deletion strains, locus YAL013W, strain DEP1, active compounds read low
[2] = S. cerevisiae deletion strains, locus YBR229C, strain ROT2, active compounds read low
[3] = S. cerevisiae deletion strains, locus YDL101C, strain DUN1, active compounds read low
[4] = S. cerevisiae deletion strains, locus YDR150W, strain NUM1, active compounds read low
[5] = S. cerevisiae deletion strains, locus YEL061C, strain CIN8, active compounds read low
[6] = S. cerevisiae deletion strains, locus YGR078C, strain PAC10, active compounds read low
[7] = S. cerevisiae deletion strains, locus YHR030C, strain SLT2, active compounds read low
[8] = S. cerevisiae deletion strains, locus YHR087W, strain rtc3, active compounds read low
[9] = S. cerevisiae deletion strains, locus YJR043C, strain POL32, active compounds read low
[10] = S. cerevisiae deletion strains, locus YJR075W, strain HOC1, active compounds read low
[11] = S. cerevisiae deletion strains, locus YKL190W, strain CNB1, active compounds read low
[12] = S. cerevisiae deletion strains, locus YLR039C, strain RIC1, active compounds read low
[13] = S. cerevisiae deletion strains, locus YLR058C, strain SHM2 (second series), active compounds read low
[14] = S. cerevisiae deletion strains, locus YLR085C, strain ARP6, active compounds read low
[15] = S. cerevisiae deletion strains, locus YLR262C, strain YPT6, active compounds read low
[16] = S. cerevisiae deletion strains, locus YML094W, strain GIM5, active compounds read low
[17] = S. cerevisiae deletion strains, locus YMR219W, strain ESC1, active compounds read low
[18] = S. cerevisiae deletion strains, locus YMR263W, strain SAP30, active compounds read low
[19] = S. cerevisiae deletion strains, locus YNL153C, strain GIM3, active compounds read low
[20] = S. cerevisiae deletion strains, locus YNL298W, strain CLA4 (second series), active compounds read low
[21] = S. cerevisiae deletion strains, locus YNL322C, strain KRE1, active compounds read low
[22] = S. cerevisiae deletion strains, locus YNR030W, strain Alg12, active compounds read low
[23] = S. cerevisiae deletion strains, locus YPL055C, strain LGE1, active compounds read low
[24] = S. cerevisiae deletion strains, locus YPL241C, strain CIN2, active compounds read low
[25] = S. cerevisiae deletion strains, locus YPR135W, strain CTF4, active compounds read low

Measured: normalized growth

NC(N)=NC(N)=Nc1ccc2c(c1)OCCO2
inactive: [1] 0.987 | [2] 1.01 | [3] 1.01 | [4] 0.918 | [5] 0.995 | [6] 0.99 | [7] 0.983 | [8] 1.01 | [9] 0.989 | [10] 0.993 | [11] 0.994 | [12] 1 | [13] 0.994 | [14] 0.963 | [15] 0.998 | [16] 1.06 | [17] 0.996 | [18] 0.943 | [19] 1.01 | [20] 0.993 | [21] 1 | [22] 0.995 | S. cerevisiae deletion strains, locus YOL006C, strain TOP1, active compounds read low 1.03 | [23] 0.993 | [24] 0.927 | [25] 1.01 | S. cerevisiae strains, strain wild type, active compounds read low 0.995

NNC(=S)Nc1ccc2c(c1)OCCO2
inactive: [1] 1.01 | [2] 1.01 | [3] 1.01 | S. cerevisiae deletion strains, locus YDL134C, strain PPH21, active compounds read low 1.01 | [4] 0.956 | [5] 0.983 | [6] 0.991 | S. cerevisiae deletion strains, locus YGR229C, strain SMI1, active compounds read low 0.986 | [7] 1.02 | [8] 1.05 | [9] 1 | [10] 1.05 | [11] 0.99 | [12] 0.983 | [13] 1.01 | [14] 0.939 | [15] 1.01 | [16] 0.944 | [17] 1.02 | [18] 0.996 | S. cerevisiae deletion strains, locus YMR307W, strain GAS1, active compounds read low 0.954 | S. cerevisiae deletion strains, locus YNL128W, strain TEP1, active compounds read low 0.976 | [19] 0.994 | [20] 0.992 | [21] 1.02 | [23] 0.967 | [24] 1.1 | [25] 0.823
active: [22] 0.806

CC(C)C[C@@H](CN)CC(=O)O
inactive: S. cerevisiae deletion strains, locus YAL021C, strain ccr4, active compounds read low 1.04 | S. cerevisiae deletion strains, locus YAL026C, strain drs2, active compounds read low 1.03 | S. cerevisiae deletion strains, locus YAL030W, strain snc1, active compounds read low 1.02 | S. cerevisiae deletion strains, locus YBL061C, strain skt5, active compounds read low 1.01 | S. cerevisiae deletion strains, locus YBR009C, strain hhf1, active compounds read low 1 | S. cerevisiae deletion strains, locus YBR023C, strain chs3, active compounds read low 1.02 | S. cerevisiae deletion strains, locus YBR171W, strain sec66, active compounds read low 1.02 | S. cerevisiae deletion strains, locus YBR231C, strain swc5, active compounds read low 0.994 | S. cerevisiae deletion strains, locus YBR279W, strain paf1, active compounds read low 1.02 | S. cerevisiae deletion strains, locus YCL011C, strain gbp2, active compounds read low 1.03 | S. cerevisiae deletion strains, locus YCL016C, strain dcc1, active compounds read low 1.04 | S. cerevisiae deletion strains, locus YCL061C, strain MRC1, active compounds read low 1.02 | S. cerevisiae deletion strains, locus YCL069W, strain vba3, active compounds read low 1.04 | S. cerevisiae deletion strains, locus YCR088W, strain abp1, active compounds read low 1.02 | S. cerevisiae deletion strains, locus YDL005C, strain med2, active compounds read low 1.02 | S. cerevisiae deletion strains, locus YDL040C, strain nat1, active compounds read low 1.01 | S. cerevisiae deletion strains, locus YDR001C, strain nth1, active compounds read low 1.01 | S. cerevisiae deletion strains, locus YDR069C, strain doa4, active compounds read low 1.01 | S. cerevisiae deletion strains, locus YDR137W, strain rgp1, active compounds read low 1.06 | S. cerevisiae deletion strains, locus YDR159W, strain sac3, active compounds read low 0.965 | S. cerevisiae deletion strains, locus YDR195W, strain ref2 0.977 | S. cerevisiae deletion strains, locus YDR297W, strain sur2, active compounds read low 1.01 | S. cerevisiae deletion strains, locus YDR334W, strain swr1, active compounds read low 1.02 | S. cerevisiae deletion strains, locus YDR335W, strain msn5, active compounds read low 1.04 | S. cerevisiae deletion strains, locus YDR392W, strain spt3, active compounds read low 0.954 | S. cerevisiae deletion strains, locus YEL003W, strain gim4, active compounds read low 1.01 | S. cerevisiae deletion strains, locus YEL037C, strain rad23, active compounds read low 1.01 | S. cerevisiae deletion strains, locus YEL061C, strain CIN8 (second series), active compounds read low 1.01 | S. cerevisiae deletion strains, locus YER015W, strain faa2, active compounds read low 1 | S. cerevisiae deletion strains, locus YER016W, strain bim1, active compounds read low 1.04 | S. cerevisiae deletion strains, locus YER111C, strain swi4, active compounds read low 1.02 | S. cerevisiae deletion strains, locus YER155C, strain BEM2 (second series), active compounds read low 1 | S. cerevisiae deletion strains, locus YFR010W, strain ubp6, active compounds read low 1.01 | S. cerevisiae deletion strains, locus YGL167C, strain pmr1, active compounds read low 1.02 | S. cerevisiae deletion strains, locus YGL173C, strain kem1, active compounds read low 1.01 | S. cerevisiae deletion strains, locus YGL227W, strain vid30, active compounds read low 1.01 | S. cerevisiae deletion strains, locus YGL240W, strain doc1, active compounds read low 1 | S. cerevisiae deletion strains, locus YGL253W, strain hxk2, active compounds read low 1.02 | S. cerevisiae deletion strains, locus YHR013C, strain ard1, active compounds read low 1.05 | S. cerevisiae deletion strains, locus YHR027C, strain rpn1, active compounds read low 1.01 | [7] 1.09 | S. cerevisiae deletion strains, locus YHR079C, strain IRE1, active compounds read low 0.981 | S. cerevisiae deletion strains, locus YHR142W, strain chs7, active compounds read low 1.03 | S. cerevisiae deletion strains, locus YJL092W, strain hpr5, active compounds read low 1.01 | S. cerevisiae deletion strains, locus YJL095W, strain BCK1 (second series), active compounds read low 1.02 | S. cerevisiae deletion strains, locus YJL095W, strain BCK1, active compounds read low 0.989 | S. cerevisiae deletion strains, locus YJL115W, strain asf1, active compounds read low 1.03 | S. cerevisiae deletion strains, locus YJL129C, strain trk1, active compounds read low 1.03 | S. cerevisiae deletion strains, locus YJL154C, strain vps35, active compounds read low 1.02 | S. cerevisiae deletion strains, locus YJL164C, strain tpk1, active compounds read low 1 | S. cerevisiae deletion strains, locus YJL166W, strain qcr8, active compounds read low 1.01 | S. cerevisiae deletion strains, locus YJL187C, strain SWE1, active compounds read low 1.01 | S. cerevisiae deletion strains, locus YJR066W, strain TOR1, active compounds read low 0.959 | S. cerevisiae deletion strains, locus YKL160W, strain elf1, active compounds read low 1.04 | S. cerevisiae deletion strains, locus YKR026C, strain gcn3, active compounds read low 1.01 | S. cerevisiae deletion strains, locus YKR091W, strain srl3, active compounds read low 1.01 | S. cerevisiae deletion strains, locus YLL001W, strain dnm1, active compounds read low 0.995 | S. cerevisiae deletion strains, locus YLL026W, active compounds read low 1.01 | S. cerevisiae deletion strains, locus YLL041C, strain sdh2, active compounds read low 1.03 | S. cerevisiae deletion strains, locus YLR027C, strain aat2, active compounds read low 1.02 | S. cerevisiae deletion strains, locus YLR113W, strain HOG1, active compounds read low 0.992 | S. cerevisiae deletion strains, locus YLR221C, strain rsa3, active compounds read low 0.998 | S. cerevisiae deletion strains, locus YLR258W, strain gsy2, active compounds read low 1.04 | S. cerevisiae deletion strains, locus YLR262C, strain YPT6 (second series), active compounds read low 1.02 | S. cerevisiae deletion strains, locus YLR320W, strain mms22, active compounds read low 0.981 | S. cerevisiae deletion strains, locus YLR342W, strain FKS1, active compounds read low 1.04 | S. cerevisiae deletion strains, locus YLR357W, strain rsc2, active compounds read low 0.987 | S. cerevisiae deletion strains, locus YLR370C, strain arc18, active compounds read low 1.03 | S. cerevisiae deletion strains, locus YLR384C, strain iki3, active compounds read low 1.02 | S. cerevisiae deletion strains, locus YML120C, strain ndi1, active compounds read low 1.01 | S. cerevisiae deletion strains, locus YMR058W, strain fet3, active compounds read low 1.02 | S. cerevisiae deletion strains, locus YMR125W, strain sto1, active compounds read low 1.02 | S. cerevisiae deletion strains, locus YMR129W, active compounds read low 1.02 | S. cerevisiae deletion strains, locus YMR205C, strain PFK2, active compounds read low 0.993 | S. cerevisiae deletion strains, locus YMR231W, strain pep5, active compounds read low 1.01 | S. cerevisiae deletion strains, locus YNL071W, strain lat1, active compounds read low 1.02 | S. cerevisiae deletion strains, locus YNL183C, strain NPR1, active compounds read low 0.923 | S. cerevisiae deletion strains, locus YNL209W, strain ssb2, active compounds read low 1.01 | S. cerevisiae deletion strains, locus YNL248C, strain rpa49, active compounds read low 1.01 | S. cerevisiae deletion strains, locus YNL322C, strain KRE1 (second series), active compounds read low 1.02 | S. cerevisiae deletion strains, locus YNR049C, strain mso1, active compounds read low 1.01 | S. cerevisiae deletion strains, locus YOR001W, strain rrp6, active compounds read low 1.01 | S. cerevisiae deletion strains, locus YOR070C, strain gyp1, active compounds read low 1.02 | S. cerevisiae deletion strains, locus YOR080W, strain dia2, active compounds read low 1.03 | S. cerevisiae deletion strains, locus YOR083W, strain WHI5, active compounds read low 0.974 | S. cerevisiae deletion strains, locus YOR106W, strain vam3, active compounds read low 1.03 | S. cerevisiae deletion strains, locus YOR231W, strain MKK1, active compounds read low 0.982 | S. cerevisiae deletion strains, locus YOR265W, strain rbl2, active compounds read low 0.999 | S. cerevisiae deletion strains, locus YOR270C, strain vph1, active compounds read low 1.12 | S. cerevisiae deletion strains, locus YOR290C, strain snf2, active compounds read low 1.06 | S. cerevisiae deletion strains, locus YPL051W, strain arl3, active compounds read low 1.04 | S. cerevisiae deletion strains, locus YPL078C, strain atp4, active compounds read low 1.04 | S. cerevisiae deletion strains, locus YPL106C, strain sse1, active compounds read low 1.02 | S. cerevisiae deletion strains, locus YPL240C, strain hsp82, active compounds read low 1.02 | S. cerevisiae deletion strains, locus YPL256C, strain CLN2, active compounds read low 0.984
